Screening results as filed in PubChem BioAssay.
Hits are enriched below; roughly 6.6% of the tested compounds scored in any of these assays.
HT1080 IDH1KD tx: HT-1080 IDH1 knockdown cell toxicity (counter line) | HT-1080 IDH1 knockdown viability, ATP luminescence, 48 h | Potency, µM (highest dose often 46.1 µM), inactives show at the highest dose activity, negative = toxicity, usual class: cytotoxic | 360,000 tested, 2% active | AID 686971;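 further: 0% = DMSO wells and -100% = cell-free medium wells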
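CellTiter-Glo luminescence after 48 h compound exposure at 37 degrees C of IDH1-knockdown HT-1080 cells in 5% FBS RPMI. %Activity scaled between DMSO wells and cell-free media wells, with curves fitted and assigned curve classes.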
KB-3-1 cytotox: kills parental KB-3-1 adenocarcinoma cells. AID 1347075. KB-3-1 viability, CellTiter-Glo ATP luminescence, 72 h. Potency, µM (top dose mostly 46.1 µM), most hits filed as cytotoxic. 400,000 tested, 1.4% active; further: on the % scale 0 is the no-effect control and ±100 the full control effect; nearly all actives have a fitted effect of over 60% in size
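Cytotoxicity in the drug-sensitive parental line KB-3-1 was scored as loss of CellTiter-Glo luminescence following 72 h incubation with compound. Values come from curve fitting of normalized concentration-response data.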
HT1080-NT tox: kills 2HG-producing HT-1080-NT fibrosarcoma cells; HT-1080-NT fibrosarcoma viability, CellTiter-Glo ATP luminescence, 48 h; Potency, µM (series often up to 46.1 µM), without a hit: at the top dose activity, negative = less viability, most hits filed as cytotoxic; 360,000 tested, 1.6% active;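 further: NT is the 2HG producing partner of a matched IDH1 knockdown line; 0% = DMSO-treated cells and -100% = media-only wells without cells; nearly all actives have a fitted effect of over 55% in size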
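Viability of the 2HG-overproducing fibrosarcoma line after 48 hours of compound exposure at 37 degrees C was determined by luminescence with CellTiter-Glo, and concentration-effect curves were then fitted and categorized.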
HepG2 tox: kills HepG2 cells in TGF-b inhibitor counter-screen; Potency, µM (titrated, usually from 46.1 µM), for inactives: top-dose activity change, negative = cytotoxicity, hits mostly cytotoxic; HepG2 CAGA-GFP viability, ATP luminescence, 18 h; 410,000 tested, 0.76% active
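HepG2 CAGA-GFP cells (1000/well, DMEM with 1% FBS) received compound, then TGF-beta at 500 pg/mL final, and were incubated 18 hours at 37 degrees C. Viability was read by CellTiter-Glo luminescence. Media-only wells were set as complete cell-killing and DMSO as no toxicity.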
TGFb SMAD3 inh: inhibitors of TGF-b signaling; 410,000 tested, 1.2% active; AID 588855; Potency, µM (series often up to 46.1 µM), for the others: at the top dose activity, negative = inhibition, hits mostly inhibitors; HepG2 CAGA-GFP TGF-b/SMAD3 reporter, GFP fluorescence, 18 h; TGF-beta stimulated, 500 pg/mL final; further: on the % scale 0 is the no-effect control and ±100 the full control effect; nearly all actives have a fitted effect of over 65% in size
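TGF-beta reporter screen: HEPG2 CAGA-GFP, 1% FBS, 500 pg/mL TGF-beta final, 18 h; per-cell GFP summed per well; curves fitted and categorized by class.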
KB-V1 MDR tox: KB-V1 MDR subline cytotoxicity | KB-V1 MDR cells viability, CellTiter-Glo, 72 h | Potency, µM (top dose mostly 46.1 µM), hits mostly cytotoxic | 400,000 tested, 3.4% active; further: on the % scale 0 is the no-effect control and ±100 the full control effect; nearly all actives have a fitted effect of over 60% in size
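KB-V1 cells (P-gp-expressing MDR subline of KB-3-1) in phenol-red-free DMEM with 10% FBS were exposed to library compounds over a concentration series for 72 h at 37 degrees C. Viability read by CellTiter-Glo luminescence; concentration-effect curves fitted after normalization.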
Starred values were filed as active, the others as inactive; i = inactive; ? = inconclusive; . = no result shown; ! = repeats disagree; [ ] = dose if it differs, or a comment. The call rests on the fitted dose curve; in most records, active means well fitted curve in the direction sought with a large enough effect; inconclusive means small, poorly fitted or top-dose-only effect, or another doubt; inactive means no such curve, though single readings can be large; an effect the other way counts as inactive or inconclusive. Potency means the concentration at half of the fitted maximal effect.

SMILES	HT1080 IDH1KD tx	KB-3-1 cytotox	HT1080-NT tox	HepG2 tox	TGFb SMAD3 inh	KB-V1 MDR tox
CC(=O)O[C@H]1C(=O)[C@@]2(C)C([C@H](OC(=O)c3ccccc3)[C@]3(O)C[C@H](O)C(C)=C1C3(C)C)[C@]1(OC(C)=O)CO[C@@H]1C[C@H]2O (stereo partly specified)	-28%	?	-20%	2%	1%	?
Cc1nn(-c2cc(C(F)(F)F)ccn2)c(=O)o1	4%	i	7%	101%	0%	i
Cc1ccc(-c2csc(NC(CO)c3nc4ccccc4n3CCOCCO)n2)cc1 (stereo unspecified)	-3%	i	-2%	-13%	?	i
Cc1ccc(C)c(Cn2c(C(=O)O)c(C=O)c3ccccc32)c1	12%	i	9%	-12%	16%	i
ClCCN(CCCl)/C(=C\c1ccccc1)c1ccnc2ccccc12	.	?	.	-42%	?	?
COC(=O)c1cn(C(=O)c2cccc3ccccc23)c2ccccc12	13µM*	?	12µM*	14%	8%	?
O=C(COc1ccc(Cl)cc1)N(c1ccc(Cl)cc1)C1CN2CCC1CC2 (stereo unspecified)	15µM*	?	16µM*	-97%	14µM*	i
C=C1C(C)C2C(Cc3ccccc3)NC(=O)C23C(OC(C)=O)C=CC(C)(O)CC(C)CC=CC3C1O (stereo unspecified)	?	?	-4%	-20%	-19%	?
CCn1cc2nc(SCc3cccc(C(F)(F)F)c3)n(Cc3ccc(OC)cc3)c(=O)c2n1	.	i	.	-28%	?	18µM*
Cc1ccc(/C=C/C2=NN(Cc3ccc(Cl)c(Cl)c3)C(=O)CC2)cc1	-1%[9.24 µM]	i	1%	-18%	11µM*	i
OC1(c2ccc(Cl)cc2)CCN(Cc2c[nH]c3ccccc23)CC1	18µM*	i	18µM*	-38%	?	i
O=C(Nc1ccon1)c1cccn(Cc2cccc([N+](=O)[O-])c2)c1=O	.	i	.	-10%	10%	i
CN1CCc2cccc3c2[C@H]1Cc1ccc(O)c(O)c1-3	33µM*	?	21µM*!	-21%	?	?
CC(C)CC(=O)N(Cc1ccccc1)S(=O)(=O)c1ccc2c(c1)oc(=O)n2C	.	i	.	-29%	?	i
CC1(C)CSC(=NCc2ccccc2)N1	-3%	i	2%	-32%	8.9µM*	i
CCCN1CCc2cccc3c2[C@H]1Cc1ccc(O)c(O)c1-3	23µM*	i	3.3µM*	-26%	?	?
CC(C)CN1C(=S)SC(C)(C)C1n1oc(=O)n(-c2ccc(Cl)cc2)c1=O (stereo unspecified)	?	i	?	-34%	?	?
CC(=O)O[C@@]12CO[C@@H]1C[C@H](O)[C@@]1(C)C(=O)[C@H](O)C3=C(C)[C@@H](OC(=O)[C@H](O)[C@@H](NC(=O)c4ccccc4)c4ccccc4)C[C@@](O)([C@@H](OC(=O)c4ccccc4)C12)C3(C)C (stereo partly specified)	?	0.0073µM*	0.0073µM*	-15%	-28%	8.2µM*
Cn1c(=O)n(C)c2cc(CNCCc3ccccc3)ccc21	.	i	.	-9%	-6%	i
Cc1ccc(N=Nc2c(O)[nH]c(=O)[nH]c2=O)cc1S(=O)(=O)Nc1ccc(Br)cc1	?	i	?	11%	9%	i
CCn1nc(-c2ccccc2)nc2c(=O)n(C)c(=O)nc1-2	5.8µM*	5.2µM*	4.1µM*	-96%	0.56µM*	i
O=C(Nc1ccc(Cl)c(C(F)(F)F)c1)NC1CC2CCCC(C1)N2Cc1ccccc1 (stereo unspecified)	?	?	18µM*	-115%	20µM*	?
COc1ccc(C)cc1NC(=O)C1CCN(S(=O)(=O)c2ccc3[nH]c(=O)oc3c2)CC1	.	i	.	-34%	-8%	i
O=C(COc1ccc2ccccc2c1)N1CCN(Cc2c[nH]c3ccccc23)CC1	?	?	-28%	13µM*	?	?
O=C(COc1cc(Cl)ccc1Cl)Nc1ccc(Cl)cc1C(=O)c1ccccc1	.	.	.	-12%	7%	.
SMILES	HT1080 IDH1KD tx	KB-3-1 cytotox	HT1080-NT tox	HepG2 tox	TGFb SMAD3 inh	KB-V1 MDR tox
CCOC(=O)[C@]12Cc3cc(N(C)C)ccc3[C@H]1N(Cc1ccccc1)C(=O)c1ccccc12	-4%	?	-8%	-4%	?	?
CC12CC[C@H]3[C@@H](CCC4(O)C[C@H](O)CCC34/C=N/NC(=O)Cc3ccccc3)C1(O)CCC2C1=CC(=O)OC1 (stereo partly specified)	?	i	?	-41%	-23%	i
CC=CC(C)=CC(C)C(=O)CC(O)CC1CC(=O)NC(=O)C1 (stereo unspecified)	-17%	i	-14%	-1%	-25%	i
O=C(c1ccc2c(c1)N(Cc1ccc(F)cc1Cl)C(=O)c1ccccc1S2)N1CCC2(CC1)OCCO2	.	.	.	-19%	11µM*	.
CC[C@@H](C)[C@H](C(CC(=O)N1CCCC1[C@@H](OC)[C@H](C)C(=O)N[C@H](Cc1ccccc1)c1nccs1)OC)N(C)C(=O)[C@H](NC(=O)[C@@H](C(C)C)N(C)C)C(C)C (stereo partly specified)	?	?	0.26µM*	-22%	-62%	0.18µM*
O=C(Cn1c(=O)oc2ccccc21)N(Cc1ccccc1)C1CCS(=O)(=O)C1 (stereo unspecified)	11%	i	5%	13%	9%	i
